{
  "source": "PubChem BioAssay (EPA / NIEHS)",
  "key": {"[1]": {"experiment": "Tanguay_ZF_120hpf_ActivityScore_legacy: (Legacy) Oregon State University Tanguay Lab 120 Hour Post-fertilization zebrafish Assay Score for Activity (AID 2283742);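 as to AC50: dechorionated Tropical 5D wild-type zebrafish embryos held singly per well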", "method_in_brief": "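In this whole-embryo screen, dechorionated zebrafish were exposed from 6 hpf until 120 hpf at 28C under a 0.64% DMSO vehicle. Developmental malformations and death were recorded by brightfield microscopy as binary endpoints.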"}, "[2]": {"target": "Luciferin 4-monooxygenase (Photinus pyralis) (UniProt P08659)", "sequence (P08659 whole entry, looked up)": "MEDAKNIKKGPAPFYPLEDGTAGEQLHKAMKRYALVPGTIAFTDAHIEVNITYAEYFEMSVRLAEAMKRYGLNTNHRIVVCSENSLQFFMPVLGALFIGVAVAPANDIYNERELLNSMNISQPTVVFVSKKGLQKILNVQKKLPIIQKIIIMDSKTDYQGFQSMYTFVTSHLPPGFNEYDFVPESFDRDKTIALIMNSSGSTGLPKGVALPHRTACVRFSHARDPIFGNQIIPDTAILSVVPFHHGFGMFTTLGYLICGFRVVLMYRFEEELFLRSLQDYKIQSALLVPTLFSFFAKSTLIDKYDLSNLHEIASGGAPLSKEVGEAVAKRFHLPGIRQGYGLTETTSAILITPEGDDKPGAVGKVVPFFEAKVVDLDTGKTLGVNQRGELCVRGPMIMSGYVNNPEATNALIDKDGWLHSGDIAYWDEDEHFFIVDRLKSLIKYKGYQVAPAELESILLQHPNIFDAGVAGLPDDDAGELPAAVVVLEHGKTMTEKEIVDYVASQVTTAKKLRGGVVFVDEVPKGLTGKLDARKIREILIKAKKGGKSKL", "experiment": "CCTE_Simmons_QuantiLum_inhib_2: CCTE's Firefly Luciferase Inhibition Assay, Simmons Lab (AID 2283767)", "method_in_brief": "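Eight-point titrations of each chemical, 5 nM–87.5 uM final in 0.5% DMSO, were run in three biological replicates against recombinant luciferase for 30 min at 37C. Bioluminescence signal loss, read on reagent injection, gave the inhibition endpoint.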"}, "[3]": {"experiment": "ACEA_AR_agonist_AUC_viability: ACEA Biosciences xCELLigence Real-Time Cell Analysis on Androgen Receptor Agonism for Viability (AID 2283775)", "method_in_brief": "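Viability endpoint from xCELLigence impedance in 22Rv1 prostate cells at 80 h. Eight-point series, 100 uM maximum final.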"}, "[4]": {"experiment": "ACEA_AR_antagonist_AUC_viability: ACEA Biosciences xCELLigence Real-Time Cell Analysis on Androgen Receptor Antagonism for Viability (AID 2283776);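 also: 22Rv1 human prostate cancer cells growing on impedance electrode plates; area under impedance growth curve at 80 h after dosing as viability; hits lower the growth signal relative to DMSO meaning cytotoxicity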", "method_in_brief": "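22Rv1 prostate cells, continuous dosing up to 100 uM final (0.5% DMSO max), duplicate plates. Growth measured by impedance; AUC at 80 h, loss of signal vs DMSO.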"}, "[5]": {"test_system": "zebrafish Androgen Receptor (AR), gene 100005148", "experiment": "ATG_zfAR_XSP1: Attagene TRANS-FACTORIAL Multi-Species (XSP1) HepG2 Assay for zebrafish Androgen Receptor (AR) (AID 2283771)", "method_in_brief": "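Gain-of-signal versus DMSO was measured as reporter transcripts quantified by RT-PCR, fluorescent labelling and capillary electrophoresis after 24 h chemical exposure. The cells were HepG2 expressing a chimeric zebrafish AR-GAL4, co-stimulated with 3 nM 6-alpha-fluorotestosterone.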"}, "[6]": {"target": "zebrafish Estrogen Receptor (ESR1), esr1 (gene 259252) (UniProt P57717)", "sequence (P57717 whole entry, looked up, the tested form may be a part)": "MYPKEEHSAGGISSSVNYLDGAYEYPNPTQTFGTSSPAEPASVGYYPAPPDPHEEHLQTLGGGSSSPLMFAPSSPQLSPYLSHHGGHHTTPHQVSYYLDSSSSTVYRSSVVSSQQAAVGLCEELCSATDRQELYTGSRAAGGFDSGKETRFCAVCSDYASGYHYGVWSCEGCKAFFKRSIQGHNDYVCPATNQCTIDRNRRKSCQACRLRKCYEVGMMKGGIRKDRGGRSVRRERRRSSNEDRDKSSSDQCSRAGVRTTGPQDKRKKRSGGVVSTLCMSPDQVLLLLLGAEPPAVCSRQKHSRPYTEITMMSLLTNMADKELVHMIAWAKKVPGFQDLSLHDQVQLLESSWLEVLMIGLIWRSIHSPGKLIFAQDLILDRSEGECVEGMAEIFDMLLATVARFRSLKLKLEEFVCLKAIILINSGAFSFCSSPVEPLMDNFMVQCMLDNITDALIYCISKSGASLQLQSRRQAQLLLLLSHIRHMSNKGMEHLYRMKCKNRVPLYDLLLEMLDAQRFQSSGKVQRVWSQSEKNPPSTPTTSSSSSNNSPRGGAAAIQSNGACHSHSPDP", "experiment": "ATG_zfER1_XSP1: Attagene TRANS-FACTORIAL Multi-Species (XSP1) HepG2 Assay for zebrafish Estrogen Receptor (ESR1) (AID 2283772)", "method_in_brief": "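Transfect HepG2 with GAL4-UAS multi-reporter constructs; treat 24 h (medium carries 3 nM 6-alpha-fluorotestosterone); extract RNA, reverse-transcribe, PCR-amplify, FAM-label, digest with HpaI; resolve by capillary electrophoresis and compare against DMSO baseline.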"}, "[7]": {"test_system": "zebrafish Estrogen Receptor (ESR2B), gene 317733", "experiment": "ATG_zfER2b_XSP1: Attagene TRANS-FACTORIAL Multi-Species (XSP1) HepG2 Assay for zebrafish Estrogen Receptor (ESR2B) (AID 2283773)", "method_in_brief": "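Human hepatoma HepG2, transiently transfected with multi-reporter units; exogenous zebrafish ESR2B-Gal4 activity measured. Exposure 24 h alongside 3 nM 6-alpha-fluorotestosterone to partly stimulate AR.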"}, "[8]": {"test_system": "frog Estrogen Receptor (ESR2), gene 100174814", "experiment": "ATG_frER2_XSP1: Attagene TRANS-FACTORIAL Multi-Species (XSP1) HepG2 Assay for frog Estrogen Receptor (ESR2) (AID 2283774)", "method_in_brief": "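Multiplexed TRANS-format reporter assay in human hepatoma HepG2: chimeric nuclear receptor-Gal4 activity reported as mRNA induction at 24 h, detected by fluorescent RT-PCR products on capillary electrophoresis and fitted upward from DMSO baseline.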"}, "[9]": {"test_system": "frog Estrogen Receptor (ESR1), gene 398734", "experiment": "ATG_frER1_XSP1: Attagene TRANS-FACTORIAL Multi-Species (XSP1) HepG2 Assay for frog Estrogen Receptor (ESR1) (AID 2283777)", "method_in_brief": "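After transient transfection and 24 h compound treatment, total RNA from HepG2 cells was reverse-transcribed, amplified, FAM-labeled and resolved by capillary electrophoresis. Signal increases were fitted against DMSO controls.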"}, "[10]": {"test_system": "zebrafish Estrogen Receptor (ESR2A), gene 317734", "experiment": "ATG_zfER2a_XSP1: Attagene TRANS-FACTORIAL Multi-Species (XSP1) HepG2 Assay for zebrafish Estrogen Receptor (ESR2A) (AID 2283778)", "method_in_brief": "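Gain-of-signal reporter transcription readout from GAL4-UAS units in transiently transfected HepG2 cells, 24 h exposure, 3 nM 6-alpha-fluorotestosterone co-present. Detection by RT-PCR with capillary electrophoresis fluorescence.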"}, "[11]": {"target": "chicken Estrogen Receptor (ESR1), ESR1 (gene 396099) (UniProt P06212)", "sequence (P06212 whole entry, looked up, the tested form may be a part)": "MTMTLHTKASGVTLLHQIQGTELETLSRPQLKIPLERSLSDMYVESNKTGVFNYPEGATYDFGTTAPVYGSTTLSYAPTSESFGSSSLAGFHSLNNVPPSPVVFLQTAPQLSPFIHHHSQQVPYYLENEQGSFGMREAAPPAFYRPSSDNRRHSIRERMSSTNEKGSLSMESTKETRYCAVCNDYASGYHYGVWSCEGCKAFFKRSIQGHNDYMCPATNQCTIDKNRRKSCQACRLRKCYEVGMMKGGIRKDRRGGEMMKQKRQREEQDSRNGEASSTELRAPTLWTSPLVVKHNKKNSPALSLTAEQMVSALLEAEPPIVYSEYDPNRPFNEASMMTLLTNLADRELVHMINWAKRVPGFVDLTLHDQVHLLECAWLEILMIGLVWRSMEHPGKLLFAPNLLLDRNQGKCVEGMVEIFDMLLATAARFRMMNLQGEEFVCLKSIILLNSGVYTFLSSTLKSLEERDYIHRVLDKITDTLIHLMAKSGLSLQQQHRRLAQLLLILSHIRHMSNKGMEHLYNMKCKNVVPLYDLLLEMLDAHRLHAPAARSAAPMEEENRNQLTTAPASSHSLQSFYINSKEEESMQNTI", "experiment": "ATG_chERa_XSP1: Attagene TRANS-FACTORIAL Multi-Species (XSP1) HepG2 Assay for chicken Estrogen Receptor (ESR1) (AID 2283779)", "method_in_brief": "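Gain-of-signal reporter transcription, relative to DMSO, was scored in transiently transfected HepG2 cells after a 24 h dose. Fluorescence intensity of amplified, digested reporter cDNA fragments served as the endpoint.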"}, "[12]": {"target": "Estrogen receptor (Homo sapiens) (UniProt P03372)", "sequence (P03372 whole entry, looked up, the tested form may be a part)": "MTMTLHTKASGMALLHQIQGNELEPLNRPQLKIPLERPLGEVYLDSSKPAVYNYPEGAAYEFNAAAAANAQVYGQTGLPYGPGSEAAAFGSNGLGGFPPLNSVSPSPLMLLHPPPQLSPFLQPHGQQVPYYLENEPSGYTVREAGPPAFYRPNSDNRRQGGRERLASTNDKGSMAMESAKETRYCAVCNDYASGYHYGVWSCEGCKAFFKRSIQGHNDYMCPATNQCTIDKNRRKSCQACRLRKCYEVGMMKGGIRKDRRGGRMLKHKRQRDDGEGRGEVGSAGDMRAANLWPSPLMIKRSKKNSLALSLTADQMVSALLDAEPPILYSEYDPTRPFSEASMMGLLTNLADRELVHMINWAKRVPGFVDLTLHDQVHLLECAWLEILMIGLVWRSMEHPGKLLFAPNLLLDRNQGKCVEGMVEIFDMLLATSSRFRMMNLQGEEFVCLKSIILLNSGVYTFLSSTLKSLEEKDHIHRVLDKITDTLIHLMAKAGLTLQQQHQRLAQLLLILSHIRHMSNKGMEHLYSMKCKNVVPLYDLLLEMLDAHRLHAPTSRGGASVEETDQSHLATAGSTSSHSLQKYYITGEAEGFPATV", "experiment": "ATG_hERa_XSP1: Attagene TRANS-FACTORIAL Multi-Species (XSP1) HepG2 Assay for human Estrogen Receptor (ESR1) (AID 2283780)", "method_in_brief": "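Reporter transcripts from multiplexed GAL4-UAS units driven by NR-Gal4 chimeras in transiently transfected HepG2 were measured by RT-PCR with capillary electrophoresis 24 h post-dose, with 3 nM 6-alpha-fluorotestosterone present; gain-of-signal relative to DMSO.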"}, "[13]": {"test_system": "turtle Estrogen Receptor (ESR1), gene 101933533", "experiment": "ATG_trERa_XSP1: Attagene TRANS-FACTORIAL Multi-Species (XSP1) HepG2 Assay for turtle Estrogen Receptor (ESR1) (AID 2283781)", "method_in_brief": "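Cell-based chimeric NR-Gal4 transactivation; HepG2; 24 h dosing; mRNA reporter detected by RT-PCR and capillary electrophoresis fluorescence.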"}, "[14]": {"test_system": "Thyroperoxidase (TPO), gene 445522", "experiment": "CCTE_Simmons_GUA_TPO: CCTE's Guaiacol Assay for Thyroperoxidase (TPO) Inhibition, Simmons Lab (AID 2283750)", "method_in_brief": "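Porcine thyroid microsomes (25 ug) in 200mM potassium phosphate, preincubated 30 s at 37C with compound (8 concentrations, 5 nM–87.5 uM) and 35mM guaiacol; 1mM H2O2 starts reaction. Absorbance change at 450nm over first 80 s; loss of signal versus DMSO, three replicates.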"}},
  "note": "Inconclusive results are not listed. Active and inactive are the calls of the source. The calls were made as follows: active = hit-call score of the fitted dose curve at least 0.9, where 1 is the maximum; inconclusive = response in the unintended direction; inactive = score below 0.9.",
  "data": [
    {"smiles": "O=C(NC(=O)c1c(F)cccc1F)Nc1cc(Cl)c(OC(F)(F)C(F)F)c(Cl)c1", "values": [
      {"measurement": "outcome", "setting": "[1]", "value": "inactive"},
      {"measurement": "outcome", "setting": "[2]", "value": "inactive"},
      {"measurement": "AC50", "setting": "[3]", "value": "50 µM (active)"},
      {"measurement": "AC50", "setting": "[4]", "value": "42.2 µM (active)"}
    ]},
    {"smiles": "Cc1cccc(C)c1N", "values": [
      {"measurement": "outcome", "setting": "[1]", "value": "inactive"},
      {"measurement": "outcome", "setting": "[3]", "value": "inactive"}
    ]},
    {"smiles": "c1ccc(-c2ccccc2)cc1", "values": [
      {"measurement": "outcome", "setting": "[1]", "value": "inactive"},
      {"measurement": "outcome", "setting": "[2]", "value": "inactive"},
      {"measurement": "outcome", "setting": "[3]", "value": "inactive"},
      {"measurement": "outcome", "setting": "[4]", "value": "inactive"}
    ]},
    {"smiles": "Clc1ccc(Cl)cc1", "values": [
      {"measurement": "outcome", "setting": "[1]", "value": "inactive"},
      {"measurement": "outcome", "setting": "[3]", "value": "inactive"},
      {"measurement": "outcome", "setting": "[4]", "value": "inactive"}
    ]},
    {"smiles": "Clc1ccc(C(Cl)(Cl)Cl)cc1", "values": [
      {"measurement": "outcome", "setting": "[1]", "value": "inactive"},
      {"measurement": "outcome", "setting": "[2]", "value": "inactive"},
      {"measurement": "outcome", "setting": "[3]", "value": "inactive"},
      {"measurement": "outcome", "setting": "[4]", "value": "inactive"}
    ]},
    {"smiles": "CC(c1ccc(O)cc1)(c1ccc(O)cc1)c1ccc(O)cc1", "values": [
      {"measurement": "outcome", "setting": "[1]", "value": "inactive"},
      {"measurement": "outcome", "setting": "[2]", "value": "inactive"},
      {"measurement": "AC50", "setting": "[3]", "value": "17.8 µM (active)"},
      {"measurement": "AC50", "setting": "[4]", "value": "14.6 µM (active)"}
    ]},
    {"smiles": "CC(C)(c1ccccc1)c1ccc(O)cc1", "values": [
      {"measurement": "AC50", "setting": "[1]", "value": "27 µM (active)"},
      {"measurement": "outcome", "setting": "[2]", "value": "inactive"},
      {"measurement": "outcome", "setting": "[5]", "value": "inactive"},
      {"measurement": "AC50", "setting": "[6]", "value": "1.67 µM (active)"},
      {"measurement": "AC50", "setting": "[7]", "value": "0.882 µM (active)"},
      {"measurement": "AC50", "setting": "[8]", "value": "0.525 µM (active)"},
      {"measurement": "AC50", "setting": "[3]", "value": "12.1 µM (active)"},
      {"measurement": "AC50", "setting": "[4]", "value": "13.3 µM (active)"},
      {"measurement": "AC50", "setting": "[9]", "value": "0.232 µM (active)"},
      {"measurement": "outcome", "setting": "[10]", "value": "inactive"},
      {"measurement": "AC50", "setting": "[11]", "value": "1.98 µM (active)"},
      {"measurement": "AC50", "setting": "[12]", "value": "0.3 µM (active)"},
      {"measurement": "AC50", "setting": "[13]", "value": "0.412 µM (active)"}
    ]},
    {"smiles": "O=C(O)C(F)(F)C(F)(F)C(F)(F)C(F)(F)C(F)(F)C(F)(F)C(F)(F)C(F)(F)F", "values": [
      {"measurement": "outcome", "setting": "[1]", "value": "inactive"},
      {"measurement": "outcome", "setting": "[2]", "value": "inactive"},
      {"measurement": "AC50", "setting": "[3]", "value": "74.2 µM (active)"},
      {"measurement": "AC50", "setting": "[4]", "value": "72 µM (active)"}
    ]},
    {"smiles": "CCCCCCCCOC(=O)c1ccccc1C(=O)OCCCCCCCC", "values": [
      {"measurement": "outcome", "setting": "[1]", "value": "inactive"},
      {"measurement": "outcome", "setting": "[2]", "value": "inactive"},
      {"measurement": "outcome", "setting": "[3]", "value": "inactive"},
      {"measurement": "outcome", "setting": "[4]", "value": "inactive"}
    ]},
    {"smiles": "CN(C)c1nc(=O)n(C2CCCCC2)c(=O)n1C", "values": [
      {"measurement": "outcome", "setting": "[1]", "value": "inactive"},
      {"measurement": "outcome", "setting": "[3]", "value": "inactive"},
      {"measurement": "outcome", "setting": "[4]", "value": "inactive"}
    ]},
    {"smiles": "COc1ccc(O)c(C(C)(C)C)c1", "values": [
      {"measurement": "outcome", "setting": "[1]", "value": "inactive"},
      {"measurement": "outcome", "setting": "[2]", "value": "inactive"},
      {"measurement": "AC50", "setting": "[3]", "value": "81.3 µM (active)"},
      {"measurement": "AC50", "setting": "[4]", "value": "71 µM (active)"}
    ]},
    {"smiles": "Cc1ccccc1[N+](=O)[O-]", "values": [
      {"measurement": "outcome", "setting": "[1]", "value": "inactive"}
    ]},
    {"smiles": "Cc1ccccc1CO[C@@H]1C[C@@]2(C(C)C)CC[C@]1(C)O2", "values": [
      {"measurement": "outcome", "setting": "[1]", "value": "inactive"},
      {"measurement": "outcome", "setting": "[2]", "value": "inactive"},
      {"measurement": "AC50", "setting": "[3]", "value": "76.7 µM (active)"},
      {"measurement": "AC50", "setting": "[4]", "value": "63.6 µM (active)"}
    ]},
    {"smiles": "CCC(C)(c1ccc(O)cc1)c1ccc(O)cc1", "values": [
      {"measurement": "AC50", "setting": "[1]", "value": "49.3 µM (active)"},
      {"measurement": "AC50", "setting": "[14]", "value": "189 µM (active)"},
      {"measurement": "outcome", "setting": "[2]", "value": "inactive"},
      {"measurement": "AC50", "setting": "[3]", "value": "50 µM (active)"},
      {"measurement": "AC50", "setting": "[4]", "value": "42.4 µM (active)"}
    ]},
    {"smiles": "Cc1cc(O)ccc1Cl", "values": [
      {"measurement": "outcome", "setting": "[1]", "value": "inactive"},
      {"measurement": "outcome", "setting": "[3]", "value": "inactive"},
      {"measurement": "outcome", "setting": "[4]", "value": "inactive"}
    ]}
  ]
}
